# In PubChem BioAssay:
# “And” between values parts separate entries of the source, which are not always exact repeats. Equal entries are not always repeated. The source made the active and inactive calls. Unless noted, no stated cut-off is given here; in the data, active means inhibition above about 80%; inactive means the rest.
# Legend:
# [1] = sensitizers of A549 cells to miR-34 induction, primary screen, imaging, A549 dox-inducible miR-34, nuclei and caspase counts (AID 1347080;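 active means compounds whose cell count with miR-34 switched on is under 0.7 times the count with it off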); settings: A549 miR-34 inducible, Hoechst nuclei count, 48 h
# [2] = survival rescue of mitochondrial mutant cells in low glucose, primary screen, MELAS cybrids, Rieske KO mouse fibroblasts, CellTiter-Glo (AID 1508586;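 active means mean z-score across replicates of 1.96 or higher in either the MELAS or the Rieske mutant cell line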;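 further: z relative to plate mean and SD of compound and empty wells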)
# [3] = LFS_MB_P medulloblastoma growth inhibition, cell-based, chromothripsis tumors, cisplatin or BGB combos (AID 1671449); settings: LFS_MB_P medulloblastoma cells;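 further: cells exposed for 96 hours; 0% = vehicle DMSO and 100% = killing by high DMSO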
# [4] = HDN33 neuroblastoma growth inhibition, cell-based, chromothripsis tumors, cisplatin or BGB combos (AID 1671450); settings: HDN33 neuroblastoma cells, stronger effect = higher value;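 further: cells exposed to compound for four days; 0% = vehicle DMSO and 100% = cell killing by high DMSO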
# [5] = ICB984 medulloblastoma cell growth inhibition, synergistic combos for chromothripsis tumors, cisplatin or BGB combos (AID 1671451; call rule not given here;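 further: cells exposed for 96 hours before readout; 0% = vehicle DMSO and 100% = killing by high DMSO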); settings: ICB984 medulloblastoma cells, drug combinations, stronger effect = higher value
# [6] = LFS_MB_1R medulloblastoma cell growth inhibition, synergistic combos for chromothripsis tumors, cisplatin or BGB combos (AID 1671452); settings: LFS_MB_1R medulloblastoma cells, stronger effect = higher value;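 further: cells exposed for 96 hours before readout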
# [7] = HTB85 osteosarcoma cell growth inhibition, synergistic combos for chromothripsis tumors, BGB or cisplatin IC20 combos (AID 1671453); settings: HTB85 osteosarcoma cells, drug combinations, stronger effect = higher value;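 further: cells exposed for 96 hours before readout; 0% = vehicle DMSO and 100% = high DMSO killing control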
# [8] = CRL2098 osteosarcoma cell growth inhibition, synergistic combos for chromothripsis tumors, BGB or cisplatin IC20 combos (AID 1671454); settings: CRL2098 osteosarcoma cells, drug combinations, stronger effect = higher value;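 further: cells exposed for 96 h before readout; 0% = vehicle DMSO and 100% = killing by high DMSO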
# [9] = HD-MB03 medulloblastoma cell growth inhibition, synergistic combos for chromothripsis tumors, BGB or cisplatin IC20 combos (AID 1671455; in the data active means inhibition above about 83%;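 further: 0% = vehicle DMSO and 100% = high DMSO as cytotoxic control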); settings: HD-MB03 medulloblastoma cells, stronger effect = higher value
# [10] = UWB1.289 ovarian carcinoma cell growth inhibition, synergistic combos for chromothripsis tumors, BGB or cisplatin combos (AID 1671456); settings: UWB1.289 ovarian carcinoma cells, stronger effect = higher value;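 further: cells exposed to compound for four days; 0% = vehicle DMSO and 100% = killing by high DMSO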
# [11] = LFS_MB_2R medulloblastoma cell growth inhibition, synergistic combos for chromothripsis tumors, cisplatin combos (AID 1671457); settings: LFS_MB_2R medulloblastoma cells, stronger effect = higher value;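 further: cells exposed to compound for four days before readout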
# [12] = MDA-MB-436 breast carcinoma cell growth inhibition, synergistic combos for chromothripsis tumors, BGB or cisplatin combos (AID 1671458; call rule not given here;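 further: cells exposed for 96 hours; 0% = vehicle DMSO and 100% = killing by high DMSO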); settings: MDA-MB-436 breast carcinoma growth inhibition, drug combinations, stronger effect = higher value
# [13] = UWB1.289_BRCA1 ovarian cancer growth, cell-based, BGB or cisplatin combinations (AID 1671459); settings: UWB1.289 BRCA1 ovarian carcinoma, drug combinations, stronger effect = higher value
# [14] = human astrocyte viability loss, single and combined drugs, cytotoxicity control for chromothriptic childhood tumor combination screen, cell-based, BGB or cisplatin IC20 combos (AID 1671460); settings: Human astrocytes, drug combinations, stronger effect = higher value;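 further: cells exposed to compounds for 96 hours before viability readout; 0% = vehicle and 100% = killing control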
# [15] = growth inhibition of BT084 medulloblastoma cells, cell-based, ICGC_MB145, cisplatin and BGB IC40 combos (AID 1671461); settings: drug combinations, stronger effect = higher value;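 further: cells exposed to drugs for 96 hours; 0% = vehicle DMSO and 100% = high DMSO full killing control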
# [16] = growth inhibition of RCMB18 medulloblastoma cells, cell-based, cisplatin and BGB IC40 combos (AID 1671462); settings: stronger effect = higher value;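 further: cells exposed to compound for four days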
# [17] = growth inhibition of CRL1545 osteosarcoma cells, cell-based, cisplatin and BGB IC20 combos (AID 1671464); settings: stronger effect = higher value;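 further: cells exposed to compound for 96 hours before readout; 0% = vehicle DMSO and 100% = high DMSO killing control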
# [18] = measured here: combination with BGB IC40, at 0.05 µM
# [19] = measured here: with BGB IC20 combination, at 0.5 µM
# [20] = measured here: with cisplatin IC20 combination, at 0.5 µM
# [21] = measured here: combination with cisplatin, at 0.5 µM
# [22] = measured here: combination with cisplatin, at 5 µM
compound,measurement,setting,value
Nc1ccn(C2OC(CO)C(O)C2(F)F)c(=O)n1 (centres undefined),fold change,"[1]; stronger effect = lower value, cell number ratio, induced over uninduced",1.02 (inactive)
same,fold change,[1]; measured here: relative caspase fold change +Dox/-Dox,0.857
same,cell count,"[1]; measured here: total cells with miR-34 induction, stronger effect = lower value",1840
same,cell count,[1]; measured here: total cells without miR-34 induction,1810
same,z-score,"[2]; MELAS cybrid survival, CellTiter-Glo 48 h, stronger effect = higher value",2.35 (active)
same,z-score,"[2]; Rieske KO mouse fibroblast survival, CellTiter-Glo 72 h",-0.225
same,inhibition,"[3]; at 0.5 µM, stronger effect = higher value",12.8% (inactive) and -24.1% (inactive) and -14.5% (inactive)
same,inhibition,"[3]; measured here: combination with BGB IC20, at 0.005 µM",-8.46% and 7.63% and 14%
same,inhibition,"[3]; measured here: combination with BGB IC40, at 0.005 µM",-8.25% and -29.3% and -2.14%
same,inhibition,[3]; [18],-22.1% and -15.3% and -25.2%
same,inhibition,"[3]; measured here: combination with cisplatin, at 0.5 µM, stronger effect = higher value",91.7% and -25.4% and 35.7%
same,inhibition,"[3]; measured here: combination with cisplatin, at 5 µM, stronger effect = higher value",65.8% and 67.6% and 88%
same,inhibition,"[4]; BGB combo, at 5 µM",86.4% and 89.9% and 88.8%
same,inhibition,[4]; at 0.5 µM,87.6% (active) and 87.3% (active) and 83.2% (active)
same,inhibition,"[4]; cisplatin combo, at 5 µM",81.7% and 86.5% and 82.8%
same,inhibition,[4]; [19],88.2% and 89.8% and 84.6%
same,inhibition,[4]; [20],86.2% and 82.4% and 79.7%
same,inhibition,"[4]; single agent, at 5 µM",88.8% and 90% and 87.7%
same,inhibition,"[5]; BGB IC20 combo, at 0.005 µM",-3.49% and -7.36% and -23.1%
same,inhibition,"[5]; BGB IC40 combo, at 0.005 µM",-5.04% and 4.53% and 16%
same,inhibition,"[5]; BGB IC40 combo, at 0.05 µM",26% and 33.4% and 30.2%
same,inhibition,[5]; at 0.5 µM,-22.9% (inactive) and -37.1% (inactive) and -18.5% (inactive)
same,inhibition,"[5]; cisplatin combo, at 0.05 µM",26% and 30.8% and 27.7%
same,inhibition,"[5]; cisplatin combo, at 0.5 µM",-43.1% and -45% and -7.88%
same,inhibition,"[5]; cisplatin combo, at 5 µM",-24% and -19.7% and -23.1%
same,inhibition,"[5]; measured here: 5 uM single agent, at 5 µM",-32.2% and -6.79% and -21%
same,inhibition,[6]; at 0.5 µM,-17.1% (inactive) and -7.38% (inactive) and 7.19% (inactive)
same,inhibition,[6]; [18],-7.29% and 0.139% and -43.6%
same,inhibition,[6]; [21],49.7% and 24.2% and 32.2%
same,inhibition,[6]; [22],66.7% and 77.2% and 68.3%
same,inhibition,[7]; at 0.5 µM,86.6% (active) and 90.3% (active) and 89.1% (active)
same,inhibition,"[7]; measured here: with BGB IC20, at 0.5 µM",76.2% and 85.7% and 83.4%
same,inhibition,"[7]; measured here: with BGB IC20, at 5 µM",72.1% and 73.5% and 75.1%
same,inhibition,"[7]; measured here: with cisplatin IC20, at 0.5 µM",91.2% and 91.9% and 89.4%
same,inhibition,"[7]; measured here: with cisplatin IC20, at 5 µM",90.4% and 93.2% and 92.8%
same,inhibition,"[7]; single agent, at 5 µM",92.2% and 93.6% and 92.8%
same,inhibition,[8]; at 0.5 µM,68.5% (inactive) and 65.4% (inactive) and 40.8% (inactive)
same,inhibition,"[8]; measured here: combination with BGB at IC20, at 0.5 µM",53% and 49.8% and 5.09%
same,inhibition,"[8]; measured here: combination with cisplatin at IC20, at 0.5 µM",70.5% and 84.6% and 51.6%
same,inhibition,[9]; at 0.5 µM,92.5% (active) and 91.3% (active)
same,inhibition,"[9]; measured here: combo with BGB at IC20, at 0.5 µM",87.4% and 87.6% and 86.6%
same,inhibition,"[9]; measured here: combo with cisplatin at IC20, at 0.5 µM",96.8% and 96.7% and 96%
same,inhibition,[10]; at 0.5 µM,36.9% (inactive) and 40.6% (inactive) and 36.4% (inactive)
same,inhibition,"[10]; measured here: inhibition with BGB combination, at 0.05 µM",-8.95% and 6.66% and -8.78%
same,inhibition,"[10]; measured here: inhibition with cisplatin combination, at 0.05 µM",34.8% and 31% and 33.4%
same,inhibition,[11]; at 0.5 µM,-9.87% (inactive) and -8.63% (inactive) and -0.27% (inactive)
same,inhibition,[11]; [21],22.8% and 20.6% and 41.7%
same,inhibition,[11]; [22],40.3% and 52.4% and 57.5%
same,inhibition,[12]; at 0.5 µM,67.3% (inactive) and 69.9% (inactive) and 70.3% (inactive)
same,inhibition,"[12]; measured here: BGB combination, at 0.5 µM",56.1% and 61.1% and 59%
same,inhibition,"[12]; measured here: BGB combination, at 5 µM",58% and 56% and 66.5%
same,inhibition,"[12]; measured here: cisplatin combination, at 0.5 µM",71.9% and 76.1% and 74.4%
same,inhibition,"[12]; measured here: cisplatin combination, at 5 µM",77.8% and 78.1% and 78.7%
same,inhibition,"[13]; BGB combination, concentration series, at 5 µM",71.1% and 55.2% and 80.4%
same,inhibition,[13]; at 0.5 µM,43.5% (inactive) and 49.4% (inactive) and 43.9% (inactive)
same,inhibition,"[13]; cisplatin combination, concentration series, at 5 µM",101% and 97.9% and 125%
same,inhibition,[14]; at 0.5 µM,70% (inactive) and 73.6% (inactive) and 72.6% (inactive)
same,inhibition,"[14]; measured here: combo with BGB IC20, at 0.5 µM",71.3% and 72.2% and 72.3%
same,inhibition,"[14]; measured here: combo with cisplatin IC20, at 0.5 µM",58.6% and 65% and 62%
same,inhibition,[15]; at 0.5 µM,-11% (inactive) and -2.39% (inactive) and 3.77% (inactive)
same,inhibition,"[15]; cisplatin combination, at 0.5 µM",30.6% and 26.6% and 14.1%
same,inhibition,"[15]; cisplatin combination, at 5 µM",52.1% and 55.8% and 69.2%
same,inhibition,"[15]; measured here: BGB IC40 combination 0.05 uM, at 0.05 µM",-18.1% and -16.5% and -27.6%
same,inhibition,"[15]; single agent, at 5 µM",11.1% and 16.6% and 14.7%
same,inhibition,[16]; at 0.5 µM,5.91% (inactive) and 3.99% (inactive) and 14.1% (inactive)
same,inhibition,"[16]; cisplatin combo, at 5 µM",85.9% and 82.9%
same,inhibition,"[16]; measured here: BGB IC40 combination, at 0.05 µM",-10.4% and -39% and -30%
same,inhibition,[16]; [21],68.2% and 64.5% and 57.4%
same,inhibition,"[16]; single agent, at 5 µM",10.1% and 16.5% and 18.8%
same,inhibition,[17]; at 0.5 µM,65.3% (inactive) and 70.4% (inactive) and 61.5% (inactive)
same,inhibition,[17]; [19],73.4% and 66.6% and 67.9%
same,inhibition,[17]; [20],61.3% and 72.3% and 57.7%
same,inhibition,"[17]; single agent, at 0.05 µM",71.8% and 61.1% and 53.4%
same,inhibition,"[17]; single agent, at 5 µM",87.7% and 91.1% and 81.7%
